Screens (PubChem BioAssay)
Only some compounds are listed: those with a hit (about 9% of all), similar ones and a draw of the others.
ALOX12 inh: inhibitors of human 12S-lipoxygenase ALOX12 | Potency, µM (series often up to 108 µM), for inactives: top-dose activity change, negative = inhibition, actives largely listed as inhibitors | purified 12hLO, xylenol orange hydroperoxide absorbance | P18054 | 1.1% of 580,000 active; further: on the % scale 0 is the no-effect control and ±100 the full control effect
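Hydroperoxide product was detected by ferrous iron/xylenol orange as the 573 to 405 nm absorbance ratio. Arachidonic acid at 40 uM (final) was turned over for 30 min at room temperature by 150 nM human 12hLO, pH 7.0 Hepes buffer, after 15 min compound preincubation.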
HP1b chromo inh: HP1-beta chromodomain-methylated histone interaction inhibition; AID 540317; 0.56% of 390,000 active; AlphaScreen HP1-beta / biotin-H3K9me3 peptide binding; Potency, µM (series often up to 114 µM), for the others: at the highest dose activity change, negative = inhibition, actives largely listed as inhibitors; further: nearly all actives have a fitted effect of over 70% in size
Target sequence (P83916 whole entry, looked up): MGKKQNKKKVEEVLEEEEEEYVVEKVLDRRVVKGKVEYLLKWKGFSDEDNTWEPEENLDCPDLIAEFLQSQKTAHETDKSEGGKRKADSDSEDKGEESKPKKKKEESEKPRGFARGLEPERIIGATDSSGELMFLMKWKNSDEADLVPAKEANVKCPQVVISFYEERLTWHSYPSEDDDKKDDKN
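HP1-beta protein (50 nM final) preincubated 30 min at room temperature with biotinylated H3(1-18)K9me3 peptide (50 nM) in PBS pH 7.4, 0.01% Tween-20, then compound added for 30 min. AlphaScreen streptavidin donor/nickel chelate acceptor beads (10 ug/mL final), 30 min dark, luminescence read.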
BAZ2B block: BAZ2B (human) inhibition; AlphaScreen BAZ2B-H3K14Ac peptide displacement; Potency, µM (series often up to 114 µM), inactives show top-dose activity change, negative = inhibition, usual class: inhibitors; 4.4% of 360,000 active; further: on the % scale 0 is the no-effect control and ±100 the full control effect; nearly all actives have a fitted effect of over 60% in size
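AlphaScreen displacement of biotin-H3(5-23)K14Ac peptide (50 nM final) from BAZ2B (50 nM final) in PBS pH 7.4, 0.01% Tween-20; complex preformed 30 min RT, then compounds (top 110 uM) 30 min RT, beads 20 min dark.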
G9a block: inhibitors of human histone lysine methyltransferase G9a. G9a H3K9 monomethylation, AlphaScreen, 2 h. Potency, µM (series often up to 102 µM), inactives show at the highest dose activity, negative = inhibition, hits mostly inhibitors. Q96KQ7. 8.8% of 350,000 active. AID 504332; further: on the % scale 0 is the no-effect control and ±100 the full control effect; nearly all actives have a fitted effect of over 75% in size
Target sequence (Q96KQ7 913-1193 limits assumed): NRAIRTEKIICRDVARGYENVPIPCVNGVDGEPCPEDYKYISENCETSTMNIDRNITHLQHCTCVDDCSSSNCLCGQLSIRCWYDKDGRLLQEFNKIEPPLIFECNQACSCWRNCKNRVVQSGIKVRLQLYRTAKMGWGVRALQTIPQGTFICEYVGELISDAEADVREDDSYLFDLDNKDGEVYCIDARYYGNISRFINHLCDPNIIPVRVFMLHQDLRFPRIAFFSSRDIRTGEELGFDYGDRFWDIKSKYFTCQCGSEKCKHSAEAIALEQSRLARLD
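Step 1: enzyme (final 20 nM) with compound, 15 min RT. Step 2: substrate peptide 500 nM and SAM 20 uM, 2 h RT. Step 3: anti-H3K9me1 antibody and AlphaScreen beads, 10 min, then plate read.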
JMJD2A Tudor inh: inhibitors of human JMJD2A Tudor domain; O75164; AlphaScreen JMJD2A-Tudor / H3K4me3 peptide binding; Potency, µM (highest dose often 114 µM), for inactives: at the highest dose activity change, negative = inhibition, hits mostly inhibitors; 4.4% of 390,000 active; AID 504339; further: on the % scale 0 is the no-effect control and ±100 the full control effect; nearly all actives have a fitted effect of over 50% in size
PLK1 PBD block: blocks phosphopeptide binding to human PLK1 polo-box domain. 2.8% of 360,000 active. P53350. Plk1 PBD binding of FITC phosphopeptide, fluorescence polarization. Potency, µM, for the others: max response, negative = inhibition, actives largely listed as inhibitors. AID 720504; further: series mostly up to about 57 µM; on the % scale 0 is the no-effect control and ±100 the full control effect; nearly all actives have a fitted effect of over 65% in size
* = called active by the depositor; [ ] = dose if it differs, or a comment. The call rests on the fitted dose curve; in most records, active means well fitted curve in the direction sought with a large enough effect; inconclusive means small, poorly fitted or top-dose-only effect, or another doubt; inactive means no such curve, though single readings can be large; an effect the other way counts as inactive or inconclusive. Potency means the concentration at half of the fitted maximal effect.

`COc1ccc(OC)c(NC(=O)c2cn(C)c(=O)c3cc(OC)c(OC)cc23)c1` gave ALOX12 inh -4%, HP1b chromo inh 8%, BAZ2B block -36%, G9a block 40µM*, JMJD2A Tudor inh -16% and PLK1 PBD block 2%.
For COc1ccc(-c2ccc3c(c2)S(=O)(=O)c2cccc(C(=O)N4CCN(C5CCCCC5)CC4)c2C3=O)cc1OC the results were ALOX12 inh -14%, HP1b chromo inh -11%, JMJD2A Tudor inh 79µM* and PLK1 PBD block 1%.
`N#C/C=C1/NC(=O)c2ccccc2S1` gave ALOX12 inh 2%, HP1b chromo inh 16%, BAZ2B block inconclusive, G9a block 45µM*, JMJD2A Tudor inh -24% and PLK1 PBD block 4%.
CC(C)CCNC(=O)c1cccc(C#N)c1 was read as ALOX12 inh -11%.
`COc1ccc(C[C@](C)(N)C(=O)O)cc1OC` gave ALOX12 inh inconclusive, HP1b chromo inh 5%, BAZ2B block 30%, G9a block inconclusive, JMJD2A Tudor inh -5% and PLK1 PBD block 7%.
Screening O=C(Nc1cccc(-n2cnnn2)c1)c1ccc(Cl)cc1Cl returned ALOX12 inh 0%, HP1b chromo inh -12%, BAZ2B block 1%, G9a block 5%, JMJD2A Tudor inh inconclusive and PLK1 PBD block 30µM*.
For NC(=O)c1ccc(NC(=O)COC(=O)c2cc3c(s2)CCC3)cc1 the results were ALOX12 inh -12%, HP1b chromo inh inconclusive, JMJD2A Tudor inh inconclusive and PLK1 PBD block -9%.
For O=C(Nc1ncc2c(n1)CC(c1cccc(Cl)c1)CC2=O)c1ccco1 (stereo not drawn) the results were ALOX12 inh -26%, HP1b chromo inh 7%, BAZ2B block inconclusive, JMJD2A Tudor inh -15% and PLK1 PBD block -10%.
Screening CCCS(=O)(=O)N1CCN(c2ccccc2F)CC1 returned ALOX12 inh 59%, HP1b chromo inh 62%, BAZ2B block 13%, G9a block 1%[12.7 µM], JMJD2A Tudor inh 14% and PLK1 PBD block -1%.
O=C(NC(=S)NC1CCS(=O)(=O)C1)c1ccccc1 (stereo not drawn) was read as ALOX12 inh 63%, HP1b chromo inh 41%, BAZ2B block -13%, G9a block 7%, JMJD2A Tudor inh -10% and PLK1 PBD block 0%.
S=C(c1ccc(-c2ccccc2Cl)o1)N1CCOCC1 was read as HP1b chromo inh inconclusive, BAZ2B block 40µM*, G9a block inconclusive, JMJD2A Tudor inh 40µM* and PLK1 PBD block 5.3µM*.
`COc1cccc(NC(=O)Nc2cccs2)c1` gave ALOX12 inh 145%, HP1b chromo inh 10%, BAZ2B block 8%, G9a block 10µM*, JMJD2A Tudor inh -18% and PLK1 PBD block -17%.
Screening CN(C(=S)Nc1ccc(Oc2ccccc2)cc1)c1ccc(O)cc1 returned ALOX12 inh inconclusive, HP1b chromo inh 18µM*, BAZ2B block inconclusive, G9a block 1.3µM*, JMJD2A Tudor inh 56µM* and PLK1 PBD block -17%.
CCCC(=O)NC(c1ccc(OC)c(OC)c1)c1cc(Cl)c2cccnc2c1O (stereo not drawn) was read as ALOX12 inh inconclusive, HP1b chromo inh 37%, BAZ2B block -11%, JMJD2A Tudor inh -21% and PLK1 PBD block 2%.
For CN1CCN(C(=O)c2cn(-c3ccccc3)nc2-c2cccnc2)CC1 the results were ALOX12 inh 0%, HP1b chromo inh 35%, BAZ2B block -36%, G9a block -36%[59 µM], JMJD2A Tudor inh -5% and PLK1 PBD block 1%.
Screening CCOC(=O)N1CCN(S(=O)(=O)c2ccc(C(=O)N(CCN(CC)CC)c3nc4ccc(C)cc4s3)cc2)CC1 returned ALOX12 inh 6%, HP1b chromo inh -18%, BAZ2B block inconclusive, G9a block 50µM*, JMJD2A Tudor inh inconclusive and PLK1 PBD block -7%.
Screening Cc1cccc(OCCOCCSc2ncccn2)c1 returned ALOX12 inh 2%, HP1b chromo inh 45%, BAZ2B block 11%, G9a block 9%[12.7 µM], JMJD2A Tudor inh 9% and PLK1 PBD block 1%.
For OCCn1c(SCCOc2ccccc2F)nc2ccccc21 the results were ALOX12 inh -28%, HP1b chromo inh 66%, BAZ2B block 4%, G9a block -17%[59 µM], JMJD2A Tudor inh -12% and PLK1 PBD block -12%.
Cc1ccc(C(=O)NN2C(=O)c3ccc(S(=O)(=O)c4ccc(C(=O)O)cc4)cc3C2=O)cc1 was read as ALOX12 inh 4%, HP1b chromo inh 3%, BAZ2B block -3%, G9a block inconclusive, JMJD2A Tudor inh 16µM* and PLK1 PBD block 21µM*.
`CN(CC(=O)Nc1ccccc1Cl)C(=O)c1ccccc1Sc1ccccc1C#N` gave ALOX12 inh -26%, HP1b chromo inh 29%, BAZ2B block -27%, G9a block inconclusive, JMJD2A Tudor inh -17% and PLK1 PBD block -3%.
COc1ccc(CN2CCc3c(c(=O)n4ncc(C(=O)N5CCN(c6ccc(F)cc6)CC5)c4n3C)C2)cc1 was read as ALOX12 inh -7%, HP1b chromo inh 26%[57 µM], BAZ2B block 79µM*, G9a block 4%[59 µM] and JMJD2A Tudor inh -11%.
Screening CCOC1=NN(c2ncc(C(F)(F)F)cc2Cl)C(=O)C1 returned ALOX12 inh 18%, HP1b chromo inh -9%, BAZ2B block -11%, G9a block -1%, JMJD2A Tudor inh inconclusive and PLK1 PBD block 24µM*.
`CO[C@H]1C=CO[C@@]2(C)Oc3c(C)c(O)c4c(O)c(c5c(c4c3C2=O)NC2(CCN(CC(C)C)CC2)N=5)=NC(=O)C(C)=CC=C[C@H](C)[C@H](O)[C@@H](C)[C@@H](O)[C@@H](C)[C@H](OC(C)=O)[C@@H]1C` gave BAZ2B block 40µM* and G9a block inconclusive.
For c1cncc(-c2cc(NCc3cccs3)ncn2)c1 the results were ALOX12 inh 40µM* and G9a block 2%[0.501 µM].
For Cc1nnc(NC(=O)c2ccc(S(=O)(=O)N(C)Cc3ccccc3)cc2)o1 the results were HP1b chromo inh 43%, BAZ2B block 79µM*, G9a block -1%, JMJD2A Tudor inh inconclusive and PLK1 PBD block -9%.
Screening CC(C)OC(=O)c1nn2c(C(F)(F)F)cc(-c3ccc(Br)o3)nc2c1Br returned ALOX12 inh inconclusive, HP1b chromo inh 10%, BAZ2B block -4%, G9a block 35µM*, JMJD2A Tudor inh -22% and PLK1 PBD block inconclusive.
